# Sampled rows, rich in hits. Any-hit rate of the full collection: about 3.5%.
# Hsp90 Hop PPI – changes Hsp90-Hop TPR2A binding signal, up or down; Potency, µM (doses to about 57 µM), for inactives: at the highest dose activity change, negative = inhibition; hit rate 0.44% among 71,000; AID 595; AlphaScreen TPR2A-His6 binding biotin-Hsp90 C-terminal peptide; active means well fitted curve in either direction with a large enough effect; inconclusive means small, poorly fitted or top-dose-only effect, or another doubt; further: on the % scale 0 is the no-effect control and ±100 the full control effect
# CRE-bla Fsk – modulators of forskolin-stimulated CRE signaling in CHO cells. CHO CRE-bla reporter (cAMP response element driving beta-lactamase), forskolin EC10, beta-lactamase ratio. Potency, µM (top dose mostly 38.2 µM), for inactives: top-dose activity change, negative = inhibition, actives largely listed as activators. hit rate 2.5% among 71,000; active means well fitted activation curve with a large enough effect in the signal ratio, with a control signal flat, not every such curve was filed as active; inconclusive means small, poorly fitted or top-dose-only effect, or effect the other way, or a change in a side signal; the % refers to the signal ratio; further: % of control where 0% means no effect
#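 Beta-lactamase reporter under a cAMP responsive element in CHO cells; compounds tested in titration series against EC10 NKH 477, 3 h at 37 °C. Read-out: CCF4 FRET ratio 460nm/530nm (excitation 405nm) giving %Activity, fitted to AC50.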
# IkB sig inh – IkB pathway inhibition in ABC-DLBCL cells. hit rate 0.04% among 110,000. Potency, µM (titrated, usually from 57.1 µM), for inactives: top-dose IkBa stabilization activation. ABC-DLBCL IkBa-CBG/CBR dual luciferase ratio, 4 h; response scale: scaled: untreated 0%, proteasome inhibitor 100%; active means well fitted curve in the direction sought with a large enough effect in the signal ratio, not every such curve was filed as active; inconclusive means small, poorly fitted or top-dose-only effect, or a change in a side signal; the % refers to the signal ratio;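 further: the direction sought is a rising ratio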
#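 Luminescence ratio of IκBα-fused green versus native red beetle luciferase in OCI-Ly3 cells, 4 h post-doxycycline with compound; red signal alone, scaled from basal (0%) to zero light (-100%), flagged nonspecific or cytotoxic effects.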
# TSHR ag – activates the human thyroid stimulating hormone receptor; P16473; HEK293-CNG-TSHR cells (CNG channel as cAMP sensor), membrane potential dye, cAMP; AID 926; Potency, µM (series often up to 57.1 µM), inactives show top-dose activation, most hits filed as activators; hit rate 0.48% among 73,000; active means well fitted activation curve with a large enough effect in the main read-out, with a control signal flat, not every such curve was filed as active; inconclusive means small, poorly fitted or top-dose-only effect, or a change in a side signal; inactive means no such curve, though single readings can be large or run the other way; % of control where 0% means no effect;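 further: the control signal comes from parental cells without the receptor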
# Target sequence (P16473 whole entry, looked up): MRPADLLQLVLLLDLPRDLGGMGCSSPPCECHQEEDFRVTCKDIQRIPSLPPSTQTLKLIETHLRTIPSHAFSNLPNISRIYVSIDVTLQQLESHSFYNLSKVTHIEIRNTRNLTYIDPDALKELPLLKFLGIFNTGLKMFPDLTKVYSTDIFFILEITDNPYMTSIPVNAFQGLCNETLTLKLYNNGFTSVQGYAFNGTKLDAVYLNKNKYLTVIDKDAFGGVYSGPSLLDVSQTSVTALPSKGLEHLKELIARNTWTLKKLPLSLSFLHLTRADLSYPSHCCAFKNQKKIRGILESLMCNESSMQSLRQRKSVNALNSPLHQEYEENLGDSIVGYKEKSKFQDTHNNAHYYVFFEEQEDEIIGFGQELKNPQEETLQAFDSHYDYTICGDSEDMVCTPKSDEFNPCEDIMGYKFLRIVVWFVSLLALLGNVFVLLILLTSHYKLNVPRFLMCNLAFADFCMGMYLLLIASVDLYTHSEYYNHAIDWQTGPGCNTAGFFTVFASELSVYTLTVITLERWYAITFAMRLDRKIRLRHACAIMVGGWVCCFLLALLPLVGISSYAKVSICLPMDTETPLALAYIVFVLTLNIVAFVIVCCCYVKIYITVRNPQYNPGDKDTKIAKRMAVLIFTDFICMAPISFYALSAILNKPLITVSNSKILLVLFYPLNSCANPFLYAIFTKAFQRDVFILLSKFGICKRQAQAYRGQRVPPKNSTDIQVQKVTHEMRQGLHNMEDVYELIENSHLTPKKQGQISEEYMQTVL
#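 HEK 293 cells stably expressing TSHR and a modified CNG channel, with CNG-only parental cells as counterscreen, were preloaded 60 min at room temperature with membrane potential dye containing 100 uM RO 20-1724. Compound exposure was 30 min, and depolarization was read as fluorescence at 590 nm.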
# HEK293 cAMP cs – counter-screen for TSHR agonists: cAMP increase in parental HEK293 | AID 938 | parental HEK293 CNG cAMP sensor, membrane potential fluorescence | Potency, µM (series often up to 57.1 µM), for the others: at the highest dose activation, hits mostly activators | hit rate 2.5% among 73,000; active means well fitted activation curve with a large enough effect; inconclusive means small, poorly fitted or top-dose-only effect; inactive means no such curve, though single readings can be large or run the other way; further: % of control where 0% means no effect; nearly all actives have a fitted effect of over 55% in size
#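 Counterscreen for endogenous-receptor signalling: CNG-channel HEK 293 cells report cAMP rise by membrane depolarization. After 60 min dye equilibration with 100 uM RO 20-1724, compounds incubated 30 min before bottom-read fluorescence at 590 nm.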
# An asterisk follows results filed as active; ? = inconclusive; · = no result given; ! = repeats disagree; [ ] = dose if it differs, or a comment. Potency means the concentration at half of the fitted maximal effect.
SMILES,Hsp90 Hop PPI,CRE-bla Fsk,IkB sig inh,TSHR ag,HEK293 cAMP cs
COCCNc1nc(C)nc2c1nc(-c1ccccc1)n2CCN1CCCCC1,-3.0%,?,·,?,?
O=C(c1cccc(F)c1)N1CCC2(CCCN(c3ccncc3)C2)CC1,-2.5%,7.5%,1.2%[11.4 µM],?,?
O=C(NC1CCCCC1)C(c1ccc(F)cc1)N(Cc1ccco1)C(=O)Cn1nnc2ccccc21 (stereo not drawn),-1.5%,-1.6%,3.6%,?,15.8µM*
Cc1noc(C)c1COC(=O)c1ccc2c(c1)S(=O)(=O)c1ccccc1C2=O,-3.4%,2µM*,0.3%,?,-30.8%
CCc1ccc(OCC(=O)Nc2c(C(=O)c3ccccc3)oc3ccccc23)cc1,·,·,0.3%,·,·
CC1(C)Cc2c(C#N)c(NCCCO)nc(-c3ccccc3)c2CO1,6.6%,10µM*,-4.5%,20.7%,10.8%
CNCC[C@@H](Oc1ccccc1C)c1ccccc1,-6.4%,?,0.7%,?,31.6µM*
COc1ccc(OC)c(NC(=O)CCN2CCN(c3ccccc3F)CC2)c1,-13.4%[11 µM],?,2.3%,14.0%[11.4 µM],11.9%[11.4 µM]
COC(=O)c1cc(CSc2nnc(NC3CCCCC3)s2)oc1C,-3.6%,?,?,?,12.6µM*
N=c1c(C(=O)NCC2CCCO2)cc2c(=O)n3ccccc3nc2n1Cc1cccnc1 (stereo not drawn),-4.8%,12.6µM*,-1.3%,-6.4%,-6.2%
N#C/C(=C\c1ccc(O)c(O)c1)C(=O)OCCc1cccs1,3.98µM*,-19.3%,1.7%,-3.8%,-14.8%
COc1ccc(-c2nc3cncnc3n(-c3ccccc3)c2=O)cc1,-5.7%,2.51µM*,2.8%[11.4 µM],6.4%,5.0%
Cc1ccc(C)c(Cn2c(-c3cccs3)nc3ccccc32)c1,·,·,4.0%,·,·
CCNC(=O)c1ccc2c(c1)S(=O)(=O)c1ccccc1C2=O,-3.4%,7.94µM*,-1.8%,-4.2%,-10.2%
Cc1cc(C)nc(-n2nc(C)cc2NC(=O)CN2CCCC(C)C2)n1 (stereo not drawn),-6.6%,?,-1.7%,?,?
Oc1c(Cl)cc(C(c2cc(Cl)c(O)c(Cl)c2)C(c2cc(Cl)c(O)c(Cl)c2)c2cc(Cl)c(O)c(Cl)c2)cc1Cl,-2.7%[11 µM],12.9%[7.6 µM],9.3%[11.4 µM],11.1%[11.4 µM],-4.5%[11.4 µM]
c1ccc(-c2noc(CSc3nnc(Cc4cccs4)n3-c3ccccc3)n2)cc1,-17.1%,?,?,?,25.1µM*
COc1ccc(S(=O)(=O)c2c(Nc3ccc(C)cc3)sc(C(=O)c3ccc4c(c3)OCO4)c2N)cc1,·,·,0.0%,·,·
CCN(C(=O)c1cc2cc3ccc(C)cc3nc2o1)c1ccc(OC)cc1,-5.7%,12.6µM*,?,?,39.8µM*
Cc1cccc(S(=O)(=O)C(C#N)c2nc3ccccc3nc2N2CC(C)OC(C)C2)c1 (stereo not drawn),-2.5%,?,3.3%,·,-1.3%
FC(F)(F)c1cccc(N2CCN(c3nnnn3-c3ccccc3)CC2)c1,23.1%,15.3%,3.6%,?,31.6µM*
CCCCOc1ccccc1NC(=O)CC1Nc2ccccc2NC1=O (stereo not drawn),?,3.16µM*,-2.3%,10.9%[11.4 µM],12.4%[11.4 µM]
CCCCCOc1ccc(C(=O)N(Cc2ccco2)C2CCS(=O)(=O)C2)cc1 (stereo not drawn),-3.6%,-7.7%,5.2%,?,25.1µM*
C[C@@]12C=CC(=O)C=C1CC[C@@H]1C2=CC[C@]2(C)[C@@H]1CC[C@H]2C(=O)CN1CCN(c2cc(N3CCCC3)nc(N3CCCC3)n2)CC1,-14.4%,-8.3%,9.6%,·,-11.8%
Cc1cc2n(n1)C(c1ccco1)Nc1ccccc1-2 (stereo not drawn),10.9%,3.16µM*,0.5%,-0.9%[11.4 µM],6.2%
SMILES,Hsp90 Hop PPI,CRE-bla Fsk,IkB sig inh,TSHR ag,HEK293 cAMP cs
C/C(Cl)=C\Cn1c(N2CCCC2)nc2c1c(=O)[nH]c(=O)n2C,-2.7%,12.6µM*,-2.7%,0.8%,0.7%
O=C(CSc1ncnc2c1oc1ccccc12)Nc1cccc(F)c1,0.8%,?,0.6%,?,?
C[C@@H]1/C=C\CC(=O)OC[C@H](C)C(=O)N[C@@H](C)C(=O)OC1,·,·,·,-1.7%[11.4 µM],1.9%[11.4 µM]
Brc1cc2c(cc1Cn1c(-c3cncs3)nc3ccccc31)OCO2,-4.6%,2µM*,-0.3%,?,7.94µM*
COc1cc([C@@H]2c3cc4c(cc3[C@@H](O[C@@H]3O[C@H]5CO[C@@H](C)O[C@@H]5[C@@H](O)[C@H]3O)[C@@H]3COC(=O)[C@@H]23)OCO4)cc(OC)c1O,-0.4%,5.4%,0.6%,2.3%,-3.2%
Cc1ccc(C2NC(=O)c3c(sc4c3CCN(C)C4)N2)s1 (stereo not drawn),-10.7%,?,-1.2%,-4.9%,-5.7%
COc1ccccc1NC(=O)CSc1ncnc2c1oc1ccccc12,-2.4%,1µM*,0.2%,?,?
COc1ccc(Oc2ncc3ncc(=O)n(C[C@H]4CCCO4)c3n2)cc1,-6.3%,-26.5%,-5.0%[11.4 µM],5.3%,13.4%
Cn1c(=O)n(CCc2ccccc2)c(=O)c2c1nc1n2CCCN1CCc1ccccc1,-11.8%,?,?,-16.5%,-29.6%
CNC/C(Cl)=N/S(=O)(=O)c1ccc(C)cc1,-2.9%[11 µM],?,6.7%[11.4 µM],2.2%[11.4 µM],-7.4%[11.4 µM]
O=C(Nc1ccccc1N1CCN(c2ccc(F)cc2)CC1)c1ccccc1,2.6%,14.6%,1.4%,?,6.31µM*
O=C(NC1c2ccccc2-c2ccccc21)N1CCCCC1,-3.8%[11 µM],?,3.4%,?,3.16µM*
OC[C@H]1O[C@H](n2cnc3c(NC4CCCC4)nc(Cl)nc32)[C@@H](O)[C@@H]1O,1.9%,-9.4%,0.5%,15.9%,5.7%
COC(=O)[C@@]1(Cc2ccccc2)[C@H]2c3cc(C(=O)N4CCCC4)n(CCO)c3C[C@H]2CN1C(=O)c1ccccc1,-2.4%,-19.2%,·,10.6%,15.8%
CC1(C)OCC(CSC2=C(SCC3COC(C)(C)O3)C(=O)c3ncccc3C2=O)O1 (stereo not drawn),15.8µM*,7.3%,·,2.6%,2.2%
CS(=O)(=O)N1CCC2(CC1)CN(C(c1ccccc1)c1ccccc1)C2,-1.3%,-8.5%,3.6%[11.4 µM],3.0%,12.7%
CCC(=O)N[C@@H]1Cc2ccccc2[C@@H](c2ccccc2)C1,7.4%,-23.5%,0.6%,?,20µM*
COc1ccc(C2=CC(c3cccc(C)c3)n3nnnc3N2)cc1 (stereo not drawn),·,·,-0.2%,·,·
COc1ccc(-c2nc(CN3CCC(C(=O)NCCCN4CCN(c5ccccc5F)CC4)CC3)c(C)o2)cc1OC,·,·,-0.1%,·,·
CCCCN(C)c1nc(-c2ccco2)c2c(c1C#N)CC(C)(C)OC2,25.1µM*,?,?,52.6%,26.3%
COc1ccc(Oc2ncc3nc(C)c(=O)n(Cc4ccc(F)cc4)c3n2)cc1,-2.0%,?,2.4%[11.4 µM],?,15.8µM*
COc1ccc2c(c1OC)C(=O)O[C@@H]2[C@H]1c2c(cc3c(c2OC)OCO3)CCN1C,-9.7%,0.1%,0.4%,19.0%,15.9%
COC(=O)c1[nH]c2cc(OC)c(OC)cc2c1NC(=O)CN1CCN(Cc2ccccc2)CC1,-2.8%,10µM*,-1.7%,-2.2%,-11.7%
CCCCNC(=O)c1ccc2c(c1)N(CC)C(=O)c1ccccc1S2(=O)=O,-1.7%,-2.2%,-1.7%,?,?

# Source: PubChem (National Center for Advancing Translational Sciences (NCATS))
